# Experimental data from PubChem BioAssay (NCATS).
# Records with an inconclusive call do not appear. Entries that show only a call come without a potency. Calls of active or inactive are those of the source. The call rests on the fitted dose curve; in most records, active means well fitted curve in the direction sought with a large enough effect; inconclusive means small, poorly fitted or top-dose-only effect, or another doubt; inactive means no such curve, though single readings can be large; an effect the other way counts as inactive or inconclusive.
# Legend:
# [1] = Quantitative High-Throughput drug screen in 47 multiple myeloma cell lines against the NCATS MIPE library collection: PE2_PLB cell viability assay (AID 1919869); further: nearly all actives have a fitted effect of over 35% in size; further: potency means the concentration at half of the fitted maximal effect
# Method in brief: (§1)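 Viability after 48 h drug exposure was measured as ATP-dependent luminescence. Cells, 500 per well, sat at 37 °C under 5% CO2; DMSO wells set 100%, media-only wells 0%.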
# [2] = Quantitative High-Throughput drug screen in 47 multiple myeloma cell lines against the NCATS MIPE library collection: PCM6_Riken cell viability assay (AID 1919870); further: nearly all actives have a fitted effect of over 30% in size; further: potency means the concentration at half of the fitted maximal effect
# Method in brief: as §1
# [3] = Quantitative High-Throughput drug screen in 47 multiple myeloma cell lines against the NCATS MIPE library collection: RPMI8226_ATCC cell viability assay (AID 1919871); further: nearly all actives have a fitted effect of over 30% in size; further: potency means the concentration at half of the fitted maximal effect
# Method in brief: as §1
# [4] = Quantitative High-Throughput drug screen in 47 multiple myeloma cell lines against the NCATS MIPE library collection: KMS11_JCRBsus cell viability assay (AID 1919873); further: nearly all actives have a fitted effect of over 50% in size; further: potency means the concentration at half of the fitted maximal effect
# Method in brief: as §1
# [5] = Quantitative High-Throughput drug screen in 47 multiple myeloma cell lines against the NCATS MIPE library collection: OPM2_DSMZ cell viability assay (AID 1919872); further: nearly all actives have a fitted effect of over 30% in size; further: potency means the concentration at half of the fitted maximal effect
# Method in brief: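 Myeloma cells (500 per well) were exposed to MIPE 4.0 compounds by pin transfer and incubated 48 hours at 37C, 5% CO2. Viability was read as ATP by CellTiter-Glo luminescence, normalised to DMSO (100%) and media-only (0%) wells.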
# [6] = Quantitative High-Throughput drug screen in 47 multiple myeloma cell lines against the NCATS MIPE library collection: KMS28BM_JCRB cell viability assay (AID 1919874); further: nearly all actives have a fitted effect of over 35% in size; further: potency means the concentration at half of the fitted maximal effect
# Method in brief: as §1
# [7] = target: Cytochrome P450 3A4 (Homo sapiens) (UniProt P08684); experiment: qHTS for inhibitors of CYP3A4 against the NCATS DSHEA and TCM libraries (AID 1919971);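 further: inhibition lowers luminescence from luciferin made by CYP3A4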
# Chain of Cytochrome P450 3A4 (Homo sapiens) (P08684 whole entry, looked up): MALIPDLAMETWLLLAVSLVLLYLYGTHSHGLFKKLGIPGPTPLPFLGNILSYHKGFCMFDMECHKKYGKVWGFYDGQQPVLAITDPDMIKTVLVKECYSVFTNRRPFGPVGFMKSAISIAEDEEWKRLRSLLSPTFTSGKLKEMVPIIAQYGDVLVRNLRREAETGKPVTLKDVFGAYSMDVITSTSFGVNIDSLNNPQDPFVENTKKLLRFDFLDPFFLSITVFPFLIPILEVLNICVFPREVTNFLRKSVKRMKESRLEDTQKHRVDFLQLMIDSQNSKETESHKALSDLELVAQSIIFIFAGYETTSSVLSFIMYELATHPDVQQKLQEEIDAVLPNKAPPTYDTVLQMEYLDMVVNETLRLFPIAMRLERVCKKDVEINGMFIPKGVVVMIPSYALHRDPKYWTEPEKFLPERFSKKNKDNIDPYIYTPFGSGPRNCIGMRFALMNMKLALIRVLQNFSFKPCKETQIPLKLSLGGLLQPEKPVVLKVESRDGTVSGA
# Method in brief: (§2)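 Light output from converted D-luciferin reports remaining CYP activity. Compounds preincubate with enzyme and substrate for 15 min; NADPH regeneration (1x final) runs the reaction for 30-45 min.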
# [8] = target: Cytochrome P450 2D6 (Homo sapiens) (UniProt P10635); experiment: qHTS for inhibitors of CYP2D6 against the NCATS DSHEA and TCM libraries (AID 1919972)
# Chain of Cytochrome P450 2D6 (Homo sapiens) (P10635 whole entry, looked up): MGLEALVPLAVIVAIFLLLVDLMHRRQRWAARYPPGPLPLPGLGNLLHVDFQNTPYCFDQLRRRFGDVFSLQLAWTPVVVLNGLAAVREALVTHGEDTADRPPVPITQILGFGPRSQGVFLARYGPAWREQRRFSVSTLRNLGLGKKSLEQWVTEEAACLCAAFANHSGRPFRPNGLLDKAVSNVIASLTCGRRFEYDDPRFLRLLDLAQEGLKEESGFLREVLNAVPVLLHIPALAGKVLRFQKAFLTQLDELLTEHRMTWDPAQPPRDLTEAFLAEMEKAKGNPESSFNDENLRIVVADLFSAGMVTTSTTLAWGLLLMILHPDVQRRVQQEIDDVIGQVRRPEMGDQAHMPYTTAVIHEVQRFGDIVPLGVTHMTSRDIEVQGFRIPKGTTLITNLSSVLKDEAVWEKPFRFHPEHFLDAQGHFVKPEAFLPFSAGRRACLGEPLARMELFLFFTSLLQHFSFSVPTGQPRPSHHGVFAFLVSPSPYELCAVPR
# Method in brief: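 Steps: enzyme plus luciferin substrate dispensed; test substances pinned; 15 min RT; 1x NADPH regenerating solution added, 30–45 min RT protected from light; detection reagent, 30 min RT; luminescence measured. Minus-enzyme wells as background.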
# [9] = target: Cytochrome P450 2C9 (Homo sapiens) (UniProt P11712); experiment: qHTS for inhibitors of CYP2C9 against the NCATS DSHEA and TCM libraries (AID 1919973);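 further: luminogenic pro-luciferin CYP2C9 substrate turned into luciferin with NADPH regeneration; series mostly up to about 34 µM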
# Chain of Cytochrome P450 2C9 (Homo sapiens) (P11712 whole entry, looked up): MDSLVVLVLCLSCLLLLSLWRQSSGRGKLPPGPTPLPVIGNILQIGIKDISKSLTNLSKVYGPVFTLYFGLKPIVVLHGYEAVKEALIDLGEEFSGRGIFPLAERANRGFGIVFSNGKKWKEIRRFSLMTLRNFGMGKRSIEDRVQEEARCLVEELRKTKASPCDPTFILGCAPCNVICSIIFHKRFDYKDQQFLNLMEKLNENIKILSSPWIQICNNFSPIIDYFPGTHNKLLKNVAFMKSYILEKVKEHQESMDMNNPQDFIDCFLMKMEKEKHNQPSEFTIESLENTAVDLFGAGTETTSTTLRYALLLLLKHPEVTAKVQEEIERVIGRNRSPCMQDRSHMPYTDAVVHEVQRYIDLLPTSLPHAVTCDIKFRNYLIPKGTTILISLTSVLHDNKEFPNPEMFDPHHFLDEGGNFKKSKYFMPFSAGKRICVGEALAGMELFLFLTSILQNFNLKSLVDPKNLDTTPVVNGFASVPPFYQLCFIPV
# Method in brief: as §2
# [10] = target: Cytochrome P450 2C19 (Homo sapiens) (UniProt P33261); experiment: qHTS for inhibitors of CYP2C19 against the NCATS DSHEA and TCM libraries (AID 1919974);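 further: luminescence from luciferin released by CYP2C19 oxidation of a pro-luciferin substrate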
# Chain of Cytochrome P450 2C19 (Homo sapiens) (P33261 whole entry, looked up): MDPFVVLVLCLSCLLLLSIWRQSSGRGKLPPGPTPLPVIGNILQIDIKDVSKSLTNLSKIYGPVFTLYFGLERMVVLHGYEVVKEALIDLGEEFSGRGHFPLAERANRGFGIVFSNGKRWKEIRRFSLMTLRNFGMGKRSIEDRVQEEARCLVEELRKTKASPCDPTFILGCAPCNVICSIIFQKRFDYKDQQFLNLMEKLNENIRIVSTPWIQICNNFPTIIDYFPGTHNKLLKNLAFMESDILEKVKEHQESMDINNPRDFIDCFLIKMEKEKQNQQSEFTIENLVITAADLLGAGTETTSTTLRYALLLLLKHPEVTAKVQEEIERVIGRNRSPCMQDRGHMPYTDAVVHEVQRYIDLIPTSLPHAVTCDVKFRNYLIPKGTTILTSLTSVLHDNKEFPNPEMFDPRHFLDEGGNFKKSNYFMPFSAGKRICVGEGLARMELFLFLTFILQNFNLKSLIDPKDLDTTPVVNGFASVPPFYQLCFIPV
# Method in brief: as §2
structure (smiles),measurement,setting,value
Cc1ccc(C(=O)Nc2ccc(S(=O)(=O)O)c3cc(S(=O)(=O)O)cc(S(=O)(=O)O)c23)cc1NC(=O)c1cccc(NC(=O)Nc2cccc(C(=O)Nc3cc(C(=O)Nc4ccc(S(=O)(=O)O)c5cc(S(=O)(=O)O)cc(S(=O)(=O)O)c45)ccc3C)c2)c1,Potency,[1],5900 nM (active)
CC1(CN2CCC(n3c(=O)[nH]c4ccccc43)CC2)OCc2ccccc2-n2cccc21 (stereo not given),Potency,[1],13200 nM (active)
CC[C@@]1(O)C(=O)OCc2c1cc1n(c2=O)Cc2cc3c(CN(C)C)c(O)ccc3nc2-1,Potency,[1],662 nM (active)
same,Potency,[2],1660 nM (active)
same,Potency,[3],14800 nM (active)
same,Potency,[4],3720 nM (active)
CCCNCC(O)COc1ccccc1C(=O)CCc1ccccc1 (stereo not given),Potency,[1],inactive
same,Potency,[2],inactive
CC#C[C@]1(O)CC[C@H]2[C@@H]3CCC4=CC(=O)CCC4=C3[C@@H](c3ccc(N(C)C)cc3)C[C@@]21C,Potency,[1],833 nM (active)
same,Potency,[2],743 nM (active)
same,Potency,[3],3720 nM (active)
same,Potency,[5],1180 nM (active)
same,Potency,[4],7430 nM (active)
same,Potency,[6],7430 nM (active)
O=C(Nc1ccc([N+](=O)[O-])cc1Cl)c1cc(Cl)ccc1O,Potency,[1],526 nM (active)
same,Potency,[2],1320 nM (active)
same,Potency,[3],1050 nM (active)
same,Potency,[4],526 nM (active)
Cn1c(=O)c2c(ncn2C)n(C)c1=O,outcome,[7],inactive
same,outcome,[8],inactive
same,outcome,[9],inactive
same,outcome,[10],inactive
CS(=O)(=O)Nc1ccc([N+](=O)[O-])cc1Oc1ccccc1,Potency,[2],inactive
same,Potency,[3],16600 nM (active)
same,Potency,[6],inactive
O=C(C1CCCCC1)N1CC(=O)N2CCc3ccccc3C2C1 (stereo not given),Potency,[4],inactive
same,Potency,[6],inactive
Clc1ccc2nsnc2c1NC1=NCCN1,Potency,[2],inactive
same,Potency,[5],inactive
same,Potency,[4],inactive
same,Potency,[6],inactive
Nc1nnc(-c2cccc(Cl)c2Cl)c(N)n1,Potency,[3],inactive
same,Potency,[5],inactive
same,Potency,[4],inactive
COc1ccc(C2CNC(=O)C2)cc1OC1CCCC1 (stereo not given),Potency,[1],inactive
same,Potency,[3],inactive
same,Potency,[4],inactive
NS(=O)(=O)c1cc2c(cc1Cl)NCNS2(=O)=O,Potency,[3],inactive
same,Potency,[5],inactive
same,Potency,[4],inactive
Cc1cc(C(C)(C)C)cc(C)c1CC1=NCCN1,Potency,[3],inactive
same,Potency,[5],inactive
same,Potency,[4],inactive
CC(C)(C)C(=O)Oc1ccc(S(=O)(=O)Nc2ccccc2C(=O)NCC(=O)O)cc1,Potency,[3],inactive
same,Potency,[4],inactive
COc1ccccc1OCC(O)CN1CCN(CC(=O)Nc2c(C)cccc2C)CC1 (stereo not given),Potency,[1],inactive
same,Potency,[4],inactive
COc1ccc2[nH]cc(CCNC(C)=O)c2c1,Potency,[1],inactive
same,Potency,[3],inactive
same,Potency,[4],inactive
